The list is not random: actives were taken first. Their share in the collection is about 19%.
TDP1 cell CPT: growth inhibition of DT40 Tdp1-/-;hTDP1 cells with camptothecin (screen for TDP1 inhibitors); Potency, µM (highest dose often 46.2 µM), for the others: at the highest dose activity change, negative = growth inhibition, usual class: inhibitors; 420,000 tested, 12% active; chicken DT40 Tdp1-/-;hTDP1 cells + 20 nM CPT, ATP luminescence, 48 h; also: potency is read from the fitted curve at half-maximal effect; nearly all actives have a fitted effect of over 55% in size
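Cell growth measured by CellTiter-Glo luminescence after a minimum 48 h, 37 C compound exposure with 20 nM CPT in Tdp1-knockout DT40 cells stably expressing hTDP1, seeded 400/well; qHTS titration format.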
HT1080-NT tox: kills 2HG-producing HT-1080-NT fibrosarcoma cells | 360,000 tested, 1.6% active | Potency, µM (doses to about 46.1 µM), for inactives: at the top dose activity, negative = less viability, usual class: cytotoxic | AID 686970 | HT-1080-NT fibrosarcoma viability, CellTiter-Glo ATP luminescence, 48 h;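 also: NT is the 2HG producing partner of a matched IDH1 knockdown line; potency is read from the fitted curve at half-maximal effect; 0% = DMSO-treated cells and -100% = media-only wells without cells; nearly all actives have a fitted effect of over 55% in size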
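Read-out is CellTiter-Glo luminescence after 10 minutes at room temperature, following 48 hours' compound treatment of HT-1080-NT cells (750 cells/well, RPMI, 5% FBS, 37 degrees C).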
IL1B secr inh: inhibitors of inflammasome signaling (IL-1 beta secretion); THP-1 LPS/ATP IL-1B secretion, AlphaLISA, 16 h; hits give low values; 360,000 tested, 4.7% active; AID 743279; activity change, % at 57.5 µM; in the data active = activity change below about -50%; inconclusive = mostly about -30% to -49%
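Secreted IL-1B measured by AlphaLISA bead assay after 16 h compound exposure of THP-1 cells; compounds (final up to 57.5 uM) added 1 h before LPS (250 ng/mL) and ATP (1.25 mM) stimulation; lower signal means less secretion.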
DT40 TDP1 no CPT: qHTS for Inhibitors of human tyrosyl-DNA phosphodiesterase 1 (TDP1): qHTS in cells in absence of CPT; DT40 Tdp1-/- hTDP1 cells, no CPT, ATP luminescence, 48 h; Potency, µM (titrated, usually from 46.2 µM), without a hit: at the top dose activity change, negative = growth inhibition, most hits filed as inhibitors; 420,000 tested, 15% active; also: potency is read from the fitted curve at half-maximal effect; nearly all actives have a fitted effect of over 55% in size
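Camptothecin absent (DMSO only). Human TDP1-complemented DT40 knockout cells, 400 cells/well, 37 °C for minimum 48 hr; ATP measured via CellTiter-Glo, 30 min dark incubation, luminescence.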
ELG1 DNA repair: blocks ELG1-dependent DNA repair in HEK293T cells; HEK293T ELG1-luciferase reporter, luminescence, 16 h; DNA damage induced by 5-fluorouridine; Potency, µM (series often up to 46.1 µM), inactives show at the top dose activity change, negative = inhibition, usual class: inhibitors; 330,000 tested, 2.3% active; also: potency is read from the fitted curve at half-maximal effect; nearly all actives have a fitted effect of over 55% in size
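DMSO vehicle served as the neutral condition. Each well held 2,000 cells given 5-fluorouridine plus compound; after 16 hr at 37 °C/5% CO2, ONE-Glo was added and luciferase measured 30 min later.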
HT1080 IDH1KD tx: HT-1080 IDH1 knockdown cell toxicity (counter line); HT-1080 IDH1 knockdown viability, ATP luminescence, 48 h; Potency, µM (titrated, usually from 46.1 µM), inactives show at the top dose activity, negative = toxicity, usual class: cytotoxic; 360,000 tested, 2% active;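 also: potency is read from the fitted curve at half-maximal effect; 0% = DMSO wells and -100% = cell-free medium wells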
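After a 2 h attachment period, IDH1KD HT-1080 cells took pin-transferred compound for 48 h at 37 °C; ATP-based luminescence after 10 min room-temperature reagent incubation reported viability.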
Numbers without * were called inactive; [ ] = remark or other dose. Unless noted, calls follow the shape of the dose curve; as a rule, active = well fitted curve in the direction sought with a large enough effect; inconclusive = small, poorly fitted or top-dose-only effect, or another doubt; inactive = no such curve, though single readings can be large; an effect the other way counts as inactive or inconclusive. Unless noted, % is scaled to controls: 0 for no effect and ±100 for the full control effect.

For N#Cc1cc2ccccc2nc1SCC(=O)NC1CC1 the results were TDP1 cell CPT 4%, HT1080-NT tox 5%, IL1B secr inh 9, DT40 TDP1 no CPT -8%, ELG1 DNA repair inconclusive and HT1080 IDH1KD tx 5%.
Screening O=C(NCC(c1ccco1)N1CCCCC1)c1ccc2c(c1)S(=O)(=O)c1ccccc1C2=O (stereo unspecified) returned TDP1 cell CPT inconclusive, HT1080-NT tox 1%, IL1B secr inh 12, DT40 TDP1 no CPT inconclusive, ELG1 DNA repair -2% and HT1080 IDH1KD tx 2%.
For Cc1ccc(C(=O)N2CCN(c3ccccc3)CC2)cc1S(=O)(=O)N1CCCC1 the results were TDP1 cell CPT 29µM*, HT1080-NT tox -3%, IL1B secr inh -9, DT40 TDP1 no CPT inconclusive, ELG1 DNA repair 16µM* and HT1080 IDH1KD tx -21%.
For CN(C(=O)c1cncc(Br)c1)C1C2CC3CC(C2)CC1C3 (stereo unspecified) the results were TDP1 cell CPT -16%, HT1080-NT tox 4%, IL1B secr inh -2, DT40 TDP1 no CPT -9%, ELG1 DNA repair 8% and HT1080 IDH1KD tx -1%.
Screening Cc1ccc(-c2nc(CS(=O)(=O)CC(=O)NCCc3ccccc3)c(C)o2)cc1 returned TDP1 cell CPT -1% and DT40 TDP1 no CPT -21%.
Screening COc1ccccc1/C=C1\CCCC2=C1Nc1nnnn1C2c1ccccc1OC (stereo unspecified) returned TDP1 cell CPT 12µM*, HT1080-NT tox -16%, IL1B secr inh -101*, DT40 TDP1 no CPT 12µM*, ELG1 DNA repair -13% and HT1080 IDH1KD tx inconclusive.
`COc1ccc(OC2C(=O)N(Cc3ccc(F)cc3)C2c2cc(OC)c(OC)c(OC)c2)cc1` (stereo unspecified) gave TDP1 cell CPT inconclusive, HT1080-NT tox -7%, IL1B secr inh -17, DT40 TDP1 no CPT 23µM*, ELG1 DNA repair -10% and HT1080 IDH1KD tx -2%.
For COc1ccccc1CNC(=O)CN1C(=O)NC(c2ccccc2)(c2ccccc2)C1=O the results were TDP1 cell CPT -15%, HT1080-NT tox -3%, IL1B secr inh -8, DT40 TDP1 no CPT -29%, ELG1 DNA repair inconclusive and HT1080 IDH1KD tx -17%.
`CCC1CCCCN1C(=O)CSc1nnc(-c2ccc(Cl)s2)o1` (stereo unspecified) gave TDP1 cell CPT -15%, HT1080-NT tox 9%, IL1B secr inh 1, DT40 TDP1 no CPT -27%, ELG1 DNA repair inconclusive and HT1080 IDH1KD tx -1%[9.24 µM].
CSc1ccc(S(=O)(=O)N2CCC(C(=O)Nc3ccc(C(N)=O)cc3)CC2)cc1 was read as TDP1 cell CPT 9%, HT1080-NT tox -18%, IL1B secr inh -11, DT40 TDP1 no CPT -6%, ELG1 DNA repair 26% and HT1080 IDH1KD tx -18%.
Screening CN(c1ccccc1)S(=O)(=O)c1ccc(C(=O)Nc2nnc(-c3ccc(F)cc3)o2)cc1 returned TDP1 cell CPT 9.2µM*, HT1080-NT tox -9%, IL1B secr inh 81, DT40 TDP1 no CPT 6.5µM*, ELG1 DNA repair inconclusive and HT1080 IDH1KD tx inconclusive.
For Cn1c(CN2CCOCC2)nnc1SCC(=O)Nc1ccc([N+](=O)[O-])cc1O the results were TDP1 cell CPT -6%, HT1080-NT tox 0%, IL1B secr inh -3, DT40 TDP1 no CPT 0%, ELG1 DNA repair 13µM* and HT1080 IDH1KD tx -1%.
Screening N#Cc1ccc(C(=O)NCc2ccc3c(c2)CCN3C(=O)c2ccc(F)cc2)cc1 returned TDP1 cell CPT inconclusive and DT40 TDP1 no CPT 23µM*.
